# Results filed as inconclusive are left out. Values without a mark were called inactive. The source made the active and inactive calls. Calls come from the whole dose curve; as a rule, active = well fitted inhibition curve with a large enough effect; inconclusive = small, poorly fitted or top-dose-only effect; inactive = no such curve, though single readings can be large or run the other way.
# System: Zika virus NS2B-NS3 protease (unlinked)
# Assay: Optimization of GU AMC qHTS for Zika virus inhibitors: Unlinked NS2B-NS3 protease assay (AID 1347151); note: nearly all actives have a fitted effect of over 80% in size;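 for activity change, negative = inhibition: 0% = no-inhibitor control and -100% = no-enzyme control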
# Conditions: recombinant ZIKV NS2B-NS3 protease, fluorogenic AMC substrate; series mostly up to 52.5 µM; activity change, negative = inhibition: at the top concentration
# From the text: Avindra Nath, Ph.D., National Institute of Neurological Disorders and Stroke (NINDS), Bethesda, MD
# Radhakrishnan Padmanabhan, Ph.D., Georgetown University (GU), Washington D.C.
# Zika Virus causes congenital defects, including microcephaly and is associated with Guillain-Barre syndrome, eningoencephalitis and myelitis in infected adult. […] Using a target-based approach, we hope to establish a screening paradigm to uncover novel, cell-active NS2B-NS3 protease (Zika Virus) specific inhibitors from NCATS' collection of small molecules using qHTS.
# Early Translation Branch (ETB)
# National Center for Advancing Translational Sciences (NCATS), Rockville, MD
# National Institute of Health (NIH), Bethesda, Maryland
# Padmanabhan lab provided the NS2B hydrophilic domain and NS3 protease domain in a noncovalent complex used for the unlinked assay. Control compound aprotinin is obtained from Thermo Scientific (#78432; Waltham, Massachusetts). NS2B-NS3 AMC substrate (Bz-Nle-Lys-Arg-Arg-AMC; Nle-KRR-AMC) purchased from Bachem (#I-1995; Torrance, CA). Ac-VKTGKR-AMC purchased from Genscript or Bachem, Ac-FAAGKR-AMC purchased from Genscript, Ac-GLVKRR-AMC purchased from Genscript, Ac-LKKR-AMC purchased from Genscript.
# GU AMC unlinked NS2B-NS3 protease qHTS protocol:
# Briefly, 3 microL of Zika virus unlinked NS2B-NS3 protease (25 nM for linked final concentration), in assay buffer (10 mM Tris-HCl pH 8.0 with 0.01% Tween 20) was dispensed into a 1,536-well solid-bottom black plate (Greiner Bio One, Monroe, NC). Twenty-three nL of compounds (final concentration range 7.28 nM to 114 microM) or control Aprotinin (final concentration range 3.47 nM to 114 microM) were transferred via Wako Pin-tool (Wako Automation, Richmond, VA). […] Plates were then read immediately on a ViewLux High-throughput CCD imager (PerkinElmer, Waltham, MA) equipped with standard UV fluorescence optics (340(30) nm excitation, 450(20) nm emission) then incubated (room temperature, protected from light) for 15 minutes (~20% conversion). The change in fluorescence intensity over the 15-minute reaction period was normalized against no-inhibitor and no-enzyme controls and the resulting percent inhibition data were fitted to a 4-parameter Hill equation. Aprotinin was used as the intraplate control.
# Potency is the fitted concentration of half-maximal effect.
Compound,"activity change, negative = inhibition [%]",Potency
CCN(CC)CCNC(=O)c1ccc(N)cc1,6.65,
CC(C)NCC(O)COc1cccc2[nH]ccc12 (stereo not drawn),-9.18,
CC(=O)c1ccc(S(=O)(=O)NC(=O)NC2CCCCC2)cc1,5.02,
CC(=O)N[C@@H](CS)C(=O)O,3.91,
CC/C(=C(\c1ccccc1)c1ccc(OCCN(C)C)cc1)c1ccccc1,,inactive
Cc1cccc(C)c1OCC(C)N (stereo not drawn),1.18,
CCn1cc(C(=O)O)c(=O)c2ccc(C)nc21,3.35,
CC(=O)O[C@]1(C(C)=O)CC[C@H]2[C@@H]3C=C(Cl)C4=CC(=O)[C@@H]5C[C@@H]5[C@]4(C)[C@H]3CC[C@@]21C,-2.03,
COc1ccc(Cc2nccc3cc(OC)c(OC)cc23)cc1OC,-11.1,
C[C@H](NC(=O)C(=O)Nc1ccccc1C(C)(C)C)C(=O)N[C@@H](CC(=O)O)C(=O)COc1c(F)c(F)cc(F)c1F,7.64,
O=C1NC(=O)C(c2ccccc2)(c2ccccc2)N1,3.91,
CCCNC(=O)NS(=O)(=O)c1ccc(Cl)cc1,-2.4,
CC(=O)Nc1ccc([C@H](C)C(=O)Nc2ncc(C(C)C)s2)cc1,8.15,
O=C1NCC2(CCN(CCc3ccccc3)CC2)O1,-2.3,
CN(C)CCC(c1ccccc1)c1ccccn1 (stereo not drawn),2,
O=C(NCCN1CCOCC1)c1ccc(Cl)cc1,-1.45,
CCCCC1C(=O)N(c2ccccc2)N(c2ccccc2)C1=O,-16.1,

Compound,"activity change, negative = inhibition [%]",Potency
COc1cccc(-c2cc(=O)c3ccccc3o2)c1N,-17.1,
Clc1ccc(Cn2c(CN3CCCC3)nc3ccccc32)cc1,-5.18,
C[N+](C)(C)CCCCCC[N+](C)(C)C,,inactive
CCN(CC)C(=O)c1ccc(O)c(OC)c1,0.913,
NC(N)=Nc1nc(CSCC/C(N)=N/S(N)(=O)=O)cs1,3.24,
O=c1c(-c2ccc(O)cc2)coc2cc(O)ccc12,,29.9 µM (active)
COC(=O)[C@@H]1[C@H]2C[C@H]3c4[nH]c5ccccc5c4CCN3C[C@@H]2CC[C@@H]1O,-26.5,
COc1ccccc1N1CCN(CCCNc2cc(=O)n(C)c(=O)n2C)CC1,-5.17,
O=c1cc(-c2ccccc2)oc2cc(O)c(O)c(O)c12,,2.71 µM (active)
CC=CCC(C)C(O)C1C(=O)NC(CC)C(=O)N(C)CC(=O)N(C)C(CC(C)C)C(=O)NC(C(C)C)C(=O)N(C)C(CC(C)C)C(=O)NC(C)C(=O)NC(C)C(=O)N(C)C(CC(C)C)C(=O)N(C)C(CC(C)C)C(=O)N(C)C(C(C)C)C(=O)N1C (stereo not drawn),31,
CC(=O)CCCCn1c(=O)c2c(ncn2C)n(C)c1=O,5.83,
NCCS,2.89,
Clc1ccc(C(c2ccc(Cl)cc2)n2cc[n+](CC(OCc3ccc(Cl)cc3Cl)c3ccc(Cl)cc3Cl)c2)cc1 (stereo not drawn),-17.5,
CCN1CCC[C@H]1CNC(=O)c1cc(S(N)(=O)=O)ccc1OC,5.46,
CCN(CC)CCOC(=O)c1ccc(N)cc1,5.22,
CC(C)(C)c1ccc(C(O)CCCN2CCC(C(O)(c3ccccc3)c3ccccc3)CC2)cc1 (stereo not drawn),-3.89,
